Among all 330,000 compounds or so, about 5,800 (1.8%) were called active. Cut-off read from the data, not from the text of the source: active = inhibition mostly above about 38% (no sharp cut-off); inactive = mostly below about 40%. The list comes from a sample in which actives are over-represented; it also holds similar structures and randomly drawn compounds.
target: Orexin/Hypocretin receptor type 1 (Homo sapiens) (UniProt O43613); test: blocks the human orexin 1 receptor (AID 485270); details: OX1R-expressing cells, FRET antagonist read-out; at 6.6 µM; hits give high values;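 note: 0% = agonist challenge alone and 100% = reference antagonist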
Sequence (O43613 whole entry, looked up): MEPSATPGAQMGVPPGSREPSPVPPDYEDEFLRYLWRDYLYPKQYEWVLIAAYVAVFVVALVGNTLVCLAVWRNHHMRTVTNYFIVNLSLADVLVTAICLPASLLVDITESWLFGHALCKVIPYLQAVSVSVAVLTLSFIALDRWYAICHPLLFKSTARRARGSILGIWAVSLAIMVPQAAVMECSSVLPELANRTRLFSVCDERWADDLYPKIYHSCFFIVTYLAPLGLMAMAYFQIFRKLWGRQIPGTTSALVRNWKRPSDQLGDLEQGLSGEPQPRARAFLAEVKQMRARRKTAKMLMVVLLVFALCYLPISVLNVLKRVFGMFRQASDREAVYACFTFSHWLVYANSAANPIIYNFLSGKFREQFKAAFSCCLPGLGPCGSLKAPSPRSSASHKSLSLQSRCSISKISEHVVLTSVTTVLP

SMILES | inhibition
Cc1noc(C)c1S(=O)(=O)N(CC(=O)Nc1ccc2c(c1)OCCO2)c1ccc(C(C)C)cc1 | 23.3% (inactive)
COc1cc(Cl)ccc1OCc1cc(C(=O)N(C)CCc2c(C)n[nH]c2C)no1 | 71.9% (active)
COC(=O)N/N=C/c1ccc(/C=N/NC(=O)OC)cc1 | 48.6% (inactive)
O=C(NCCC1CCCCN1S(=O)(=O)c1cccs1)C(=O)Nc1ccc(F)cc1F (stereo not given) | 12.6% (inactive)
COc1ccc(C(=O)OCC(=O)Nc2ccc3[nH]c(=O)[nH]c3c2)c(OC)c1OC | 18% (inactive)
Cc1ccc(-c2noc(CSc3nnc(-c4ccncc4)n3-c3ccc(F)cc3)n2)cc1 | 13.8% (inactive)
CN(C(=O)c1cccc(NC(=O)C2CCN(C(=O)OC(C)(C)C)CC2)c1)C1CCC1 | 5.08% (inactive)
Cc1ccc(S(=O)(=O)N2C[C@@H]3CCCC[C@@H]3[C@@H](C)[C@H]2c2cn(Cc3ccccc3)c3ccc(F)cc23)cc1 | 3.67% (inactive)
CCOC(=O)C1=CN(Cc2ccc(Br)cc2)S(=O)(=O)NC1C (stereo not given) | 8.5% (inactive)
Cc1ccc(C(=O)OCC(=O)N2CCCCCC2)cc1S(=O)(=O)N1CCOCC1 | 24.3% (inactive)
CC(C)(C)NS(=O)(=O)NC(=O)C1=C(N2CCCC2)COC1=O | -2.54% (inactive)
CC(NC(=O)c1ccccc1F)c1cccc2ccccc12 (stereo not given) | 29.1% (inactive)
Cc1cc(C(=O)NC2CCCc3c2cnn3-c2cccc(C)c2C)c(C)o1 (stereo not given) | 81% (active)
COc1cccc(NC(=O)COc2cccnc2[N+](=O)[O-])c1 | 17.9% (inactive)
CC(=O)N1c2ccccc2N(Cc2ccc([N+](=O)[O-])cc2)C(=O)C1(C)C | 15.5% (inactive)
CCOCCCNC(=O)c1cc2c(=O)n3ccccc3nc2s1 | 32.8% (inactive)
Cc1ccc(CNC(=O)CCNS(=O)(=O)c2cccc3nonc23)cc1 | 9.03% (inactive)
Cc1cc(NC(=O)CSc2ncc(C(F)(F)F)cc2Cl)no1 | 0.5% (inactive)
Cc1cc(C)c(C#N)c(SCc2ccccc2C(=O)O)n1 | 27.5% (inactive)
Cn1cccc1C(=O)OCC(=O)c1ccc(Br)s1 | 5.79% (inactive)
O=C(N/N=C/c1c(Cl)[nH]c2ccccc12)c1sc2ccccc2c1Cl | 100% (active)
CC(C)Cc1nnc(NC(=O)CCc2ccccc2)s1 | -12.6% (inactive)
O=C1c2ccccc2C(=O)c2c1cccc2N1CCN(CCO)CC1 | 56.4% (active)
CC(Sc1ccccc1F)C(=O)Nc1cccc(S(=O)(=O)N2CCOCC2)c1 (stereo not given) | 9.63% (inactive)
O=C(COC(=O)c1ccc(F)cc1)Nc1ccc2c(c1)OCO2 | 7.07% (inactive)

Reference: PubChem BioAssay AID485270 (The Scripps Research Institute Molecular Screening Center, 2010)
